PLK1 PBD inh: qHTS for Inhibitors of PLK1-PDB (polo-like kinase 1 - polo-box domain): Primary Screen | Serine/threonine-protein kinase PLK1 (Homo sapiens), P53350 | Plk1 PBD binding of FITC phosphopeptide, fluorescence polarization | Potency, µM, for the others: max response, negative = inhibition, actives largely listed as inhibitors | 360,000 compounds, 2.8% hits | AID 720504, 2013; further: series mostly up to about 57 µM; on the % scale 0 is the no-effect control and ±100 the full control effect; nearly all actives have a fitted effect of over 65% in size
Target sequence (P53350 whole entry, looked up, the tested form may be a part): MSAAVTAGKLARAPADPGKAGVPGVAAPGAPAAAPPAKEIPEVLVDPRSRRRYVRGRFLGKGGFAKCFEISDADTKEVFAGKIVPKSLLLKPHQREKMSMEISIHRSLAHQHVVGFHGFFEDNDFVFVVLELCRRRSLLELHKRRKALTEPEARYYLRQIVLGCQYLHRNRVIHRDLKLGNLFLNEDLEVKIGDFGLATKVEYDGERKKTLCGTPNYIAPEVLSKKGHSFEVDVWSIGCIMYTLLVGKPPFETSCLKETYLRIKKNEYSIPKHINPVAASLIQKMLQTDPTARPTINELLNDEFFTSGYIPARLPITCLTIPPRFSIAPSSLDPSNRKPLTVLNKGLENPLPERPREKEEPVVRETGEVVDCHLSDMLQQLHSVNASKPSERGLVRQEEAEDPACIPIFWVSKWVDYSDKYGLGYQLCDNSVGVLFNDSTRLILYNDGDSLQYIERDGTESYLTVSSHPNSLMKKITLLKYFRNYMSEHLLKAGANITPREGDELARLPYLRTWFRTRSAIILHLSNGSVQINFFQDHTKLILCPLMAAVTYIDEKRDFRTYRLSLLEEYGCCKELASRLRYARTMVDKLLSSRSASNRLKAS
Mito fusion yeast: qHTS Assay for Small Molecule Inhibitors of Mitochondrial Division or Activators of Mitochondrial Fusion | S. cerevisiae fusion-defective mutant growth rescue, CellTiterGlo 48 h | Potency, µM (titrated, usually from 46.1 µM), without a hit: at the top dose growth rescue (activation), actives largely listed as activators | 320,000 compounds, 0.23% hits | AID 485298, 2010; further: % of control where 0% means no effect; nearly all actives have a fitted effect of over 45% in size
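Luminescent cell viability in 1536-well qHTS format served as the measure of rescued growth in ts fusion-mutant S. cerevisiae cultured on non-fermentable YPEG for 48 hours at 37C.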
GLS inhibitor: qHTS for Inhibitors of Glutaminase (GLS); Glutaminase kidney isoform, mitochondrial (Homo sapiens), O94925; GLS enzymatic activity, qHTS titration; Potency, µM (titrated, usually from 45.5 µM), without a hit: at the highest dose activity change, negative = inhibition, usual class: inhibitors; 410,000 compounds, 0.21% hits; further: on the % scale 0 is the no-effect control and ±100 the full control effect
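Human kidney-isoform GLS in 45 mM KH2PO4 pH 8.2, 0.02% Tween-20, with compound, started with 1mM L-Glutamine (added stock). Glutamate oxidase/HRP/Amplex red coupled fluorescence read at start and after 30 min at RT.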
VDR inhibitor: Inhibitors of the vitamin D receptor (VDR): qHTS; VDR-SRC2-3 peptide fluorescence polarization, 2 h; Potency, µM, for inactives: max response, negative = inhibition, actives largely listed as inhibitors; 400,000 compounds, 0.93% hits; AID 504847, 2011; further: on the % scale 0 is the no-effect control and ±100 the full control effect
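Compounds are added to VDR with labelled SRC2-3 coactivator peptide and held 2 h at room temperature. Inhibition of the VDR–peptide interaction is then read as a change in fluorescence polarization.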
PKM2 activator: qHTS Assay for Activators of Human Muscle isoform 2 Pyruvate Kinase. Pyruvate kinase PKM (Homo sapiens), P14618. purified PKM2, Kinase-Glo ATP luminescence, activation; response scale: 0% is enzyme alone, no compound. Potency, µM (series often up to 57.5 µM), without a hit: at the top dose activation, most hits filed as activators. 260,000 compounds, 0.34% hits; further: on the % scale 0 is the no-effect control and ±100 the full control effect; nearly all actives have a fitted effect of over 55% in size
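Purified hPK-M2 (>95% pure) converted ADP (0.1 mM final) to ATP with 0.5 mM PEP in 50 mM imidazole pH7.2, KCl, MgCl2, Tween 20, BSA; 1 h at room temperature. ATP detected by Kinase-Glo luminescence.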
GCN5L2 inh: qHTS Assay for Inhibitors of GCN5L2. Histone acetyltransferase KAT2A (Homo sapiens), Q92830. GCN5L2 HAT assay, ThioGlo1 CoA-SH fluorescence. Potency, µM (titrated, usually from 58.9 µM), without a hit: at the top dose activity change, negative = inhibition, usual class: inhibitors. 390,000 compounds, 0.21% hits. AID 504327, 2011; further: on the % scale 0 is the no-effect control and ±100 the full control effect
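Fluorescence readout, Ex340nm/Em540nm: ThioGlo1 (50uM final) reacts with free CoA thiol released as 20nM GCN5L2 acetylates H3(1-25) peptide (75uM) using acetyl-CoA (70uM). Compound and enzyme sat 15 min beforehand; 20 min room-temperature reaction.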
* = called active by the depositor; ? = inconclusive; / = no result given; ! = not confirmed by another sample; [ ] = remark or other dose. Rows were chosen to be rich in hits. Some 3.4% of all compounds tested hit in one or more screens of this group. The call rests on the fitted dose curve; in most records, active means well fitted curve in the direction sought with a large enough effect; inconclusive means small, poorly fitted or top-dose-only effect, or another doubt; inactive means no such curve, though single readings can be large; an effect the other way counts as inactive or inconclusive. Potency means the concentration at half of the fitted maximal effect.

SMILES	PLK1 PBD inh	Mito fusion yeast	GLS inhibitor	VDR inhibitor	PKM2 activator	GCN5L2 inh
CCN(C(=O)CSc1cc(C)c2ccccc2n1)c1c(N)n(Cc2ccccc2)c(=O)[nH]c1=O	-23.8%	19.9%	-5.6%	12.4%	5.3%	4.2%
O=C(NC(=S)Nc1ccc(S(=O)(=O)Nc2nccs2)cc1)c1ccccc1	-19.4%	-3.5%	27.3%	-7.0%	8.2%	0.8%
CCO[C@@H](Cc1ccc(OCCc2ccc(OS(C)(=O)=O)cc2)cc1)C(=O)O	/	/	6.5%	/	/	/
CCCCn1c(=O)[nH]c(=O)c2c1nc(Cn1ncc(Cl)c(Cl)c1=O)n2CCC	29.9µM*	-21.4%	-15.0%	?	2.4%	1.4%
CN=C1N[C@H](c2ccccc2)N(c2ccccc2)S1	/	/	/	25.1µM*	/	?
CN1C/C(=C/c2cccnc2)C(=O)/C(=C/c2cccnc2)C1	-13.0%	-16.7%	3.8%	44.7µM*	-18.6%	3.5%
Cc1ccc(C(=O)NCC(=O)OCCCOC(=O)CNC(=O)c2ccc(C)cc2)cc1	-7.9%	1.9%	-1.3%	-3.0%	/	-15.7%
COC(=O)c1ccc(=O)c2nc3/c(=C/O)c(O)cc(=O)c3[nH]c12	18.9µM*	-5.4%	5.01µM*	-11.1%	-4.0%	?
CCC(C(=O)NCc1ccccc1OC)n1nc(C)n2c(cc3occc32)c1=O (stereo unspecified)	-1.8%	-0.5%	-5.7%	0.0%	16.8%	-3.8%
CCCC(C)NC(=O)CSc1nc(-c2ccccc2)cn1N (stereo unspecified)	26.7µM*	-3.2%	5.0%	-4.4%	/	3.8%
Nc1nc(NCc2c(F)cccc2Cl)nn1-c1ccccc1	26.7µM*	-7.5%	27.6%	-12.6%	-0.7%	0.8%
COc1cc(CNCc2ccncc2)cc(Br)c1OCc1ccccc1F	-6.1%	-8.5%	-0.1%	-5.2%	2.9%	-0.7%
CCc1ccc(C2C(C(=O)Nc3ccccc3C)=C(C)Nc3nc(SCc4cccc(OC)c4)nn32)cc1 (stereo unspecified)	/	/	-4.3%	10.6%	/	1.4%
COc1ccc2oc(C(=O)OCC(=O)Nc3ccc(C)c(S(=O)(=O)N4CCOCC4)c3)c(C)c2c1	1.6%	/	-7.4%	/	/	/
CCOC(=O)c1c(C)oc2c1cc(NS(=O)(=O)c1ccc(C(=O)O)cc1)c1ccccc12	26.7µM*	-10.7%	-12.9%	-1.9%	16.8%	-7.1%
CON(c1nc(Cl)nc(N(C)C)n1)S(=O)(=O)c1ccc(C)cc1	26.7µM*	8.7%	58.2%	-23.2%	/	-0.3%
Clc1cccc(Cc2c(-c3ccccc3)nc3c4ccccc4ccn23)c1	5.2%	/	-2.2%	/	/	/
COc1ccc(CC(=O)NCc2ccc3c(c2)OCO3)cc1	23.8µM*	-0.8%	4.7%	4.7%	-1.7%	-1.9%
Cc1cccc(CNC(=O)c2ccc(NC(=O)C3=CSCCO3)cc2)c1	26.7µM*	?	-30.5%	?	/	-9.3%
CCOC(=O)c1sc(N)c(C(=O)Nc2ccccc2)c1C	9.47µM*	1.8%	-13.5%	?	3.0%	-6.2%
CN(C1CCCCC1)S(=O)(=O)c1ccc(Cl)c(C(=O)O)c1	18.9µM*	0.9%	11.3%	?	-0.6%	-0.9%
CCOC(=O)N1CCN(C(=O)c2ccc(CSc3ccc(Cl)cc3)cc2)CC1	26.7µM*	5.7%	-2.0%	-6.7%	15.0%	-22.3%
O=C(c1cccc(S(=O)(=O)N2CCN(c3ccc(F)cc3)CC2)c1)N1CCCCCCC1	-13.0%	15.8µM*	-5.9%	-16.2%	/	-13.1%
O=C1/C(=C/c2ccncc2)SC(=S)N1Cc1ccccc1	?	-3.1%	4.4%	70.8µM*	22.9%	-17.3%
CC1(C)CC(=O)C2=C(C1)NCN(Cc1ccc3c(c1)OCO3)C2	26.7µM*	-6.2%	15.7%	-7.7%	6.4%	8.4%
SMILES	PLK1 PBD inh	Mito fusion yeast	GLS inhibitor	VDR inhibitor	PKM2 activator	GCN5L2 inh
CCOCC(=O)Nc1nnc(Cc2ccc(OC)c(OC)c2)s1	26.7µM*	-2.6%	3.1%	-21.2%	37.9%	-3.6%
O=c1c(-c2ccc(Br)cc2)[n+]([O-])c2ccccc2n1OCc1ccccn1	23.8µM*	1.6%	1.0%	-17.4%	-0.1%	-1.6%
COCCn1c(SCC(=O)N2CCCC2)nnc1C(C)C	-1.1%	1.2%	2.2%	-3.9%	-0.2%	-10.9%
CCOc1ccc(C2=CSC3=NCCN23)cc1Cl	?	-13.2%	3.0%	79.4µM*	1.1%	-3.6%
COc1cc(/C=C/C(=O)OCC(=O)Nc2ccc3[nH]c(=O)[nH]c3c2)ccc1OC(F)F	2.2%	/	1.0%	/	/	/
COc1cc2nc(C3CCC3)nc(N3CCN(c4ccccc4OC)CC3)c2cc1OC	-1.0%	14.1µM*	8.0%	-7.5%	5.2%	-5.9%
COc1ccc(S(=O)(=O)N2CC=C(C(=O)NC3CCCC3)CC2)cc1	29.9µM*	0.2%	7.6%	-24.2%	/	-3.6%
CCOCCCNC(=O)c1c[nH]c2ccc(OCC)cc2c1=O	29.9µM*	-8.2%	1.2%	?	-1.8%	0.0%
O=C(O)CCCn1cc(NC(=O)COc2ccccc2)cn1	-14.1%	-1.3%	-0.2%	2.2%	0.1%	0.7%
COc1ccccc1C1CC(c2ccc(Cl)cc2)Nc2ncnn21 (stereo unspecified)	26.7µM*	1.5%	76.4%	-20.1%	-6.5%	0.1%
O=C(CCN1CCN(c2ccccc2)CC1)NNC(=O)c1ccccc1	-2.7%	/	11.6%	/	/	/
CC(NC(=O)c1cc(S(=O)(=O)N2CCOCC2)cn1C)c1ccccc1 (stereo unspecified)	-5.7%	2.1%	2.5%	1.8%	1.5%	2.1%
COc1ccccc1-n1cnnc1SCC(=O)Nc1ncc(Cl)cc1Cl	29.9µM*	-2.7%	1.8%	-17.7%	14.4%	-1.8%
O=C(CSc1nnc(C2COc3ccccc3O2)o1)N1CCCC1 (stereo unspecified)	21.2µM*	-6.3%	20.7%	?	2.6%	1.1%
COc1ccc(C)cc1COC(=O)c1[nH]c(C)c(C(C)=O)c1C	-1.7%	?	-0.8%	-8.2%	0.5%	1.6%
COc1cc(NS(=O)(=O)c2ccc(NC(=S)NC(=O)c3sc4ccccc4c3Cl)cc2)ncn1	15µM*	-0.9%	-1.1%	?	9.2%	1.4%
Cc1ccc(S(=O)(=O)N2CCCC2CNC(=O)C(=O)NCc2ccc3c(c2)OCO3)cc1 (stereo unspecified)	-1.5%	/	12.7%	/	/	/

Screening results from PubChem BioAssay.
